# This excerpt belongs to a sample that is enriched for hits.
# Pf Dd2 inh: qHTS Primary assay for Inhibitors of Plasmodium falciparum Dd2 growth in vitro | Potency, µM (doses to about 28.9 µM), inactives show top-dose activity, negative = inhibition, usual class: inhibitors | 120,000 tested, 4.3% active | P. falciparum Dd2 growth, SYBR Green, 72 h; active = well fitted inhibition curve with a large enough effect;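 note: plate controls were DMSO vehicle for no effect and reference drug for full effect; nearly all actives have a fitted effect of over 65% in size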
#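 Infected erythrocytes (Dd2, 0.3% parasitemia, 2.5% hematocrit final) are added to compound in RPMI-1640/Albumax II medium, grown 72 h at 37C in low oxygen, then lysed with saponin/Triton-X containing SYBR Green and read by fluorescence.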
# * hit, by the source's call; i = inactive; [ ] = remark or other dose. Potency is the fitted concentration of half-maximal effect.
SMILES,Pf Dd2 inh
CCc1cc(N2CCC(Oc3ccccc3OC)(C(=O)O)CC2)nc(C)n1,i
CN1CCCCCCN(C(=O)c2ccnn2C)[C@H]2CCC[C@H]2C1=O,2.1%
Nc1nc(C(=O)N[C@H]2CCOC[C@H]2C2CCOCC2)cs1,-0.1%
CNC(=O)[C@@H]1CN(C(=O)CCc2cccc(OC)c2)C[C@H]1CO,4.5%
CCCOC(=O)N1CCCC(C(=O)Nc2ccccc2-c2ccc(OC)cc2)C1 (centres undefined),-20.9%
CCc1nc2c(c(-c3ccc(Cl)cc3)n1)CN(C(=O)Cc1cccc(Cl)c1)CC2,4.47µM*
CC(=O)N1CC2(CCN(Cc3cccc(C(N)=O)c3)C2)Cc2ccccc21 (centres undefined),-18.5%
CCN(Cc1ccncc1)C(=O)CC(c1ccccc1)c1ccc2c(c1)OCO2 (centres undefined),i
COc1ccc2nc3n(c2c1)[C@@H](CNC(=O)c1ccccc1)COC3,i
COc1ccc2[nH]c(C[C@@H]3C[C@@H](C(C)C)[C@H](CNC(=O)c4cccnc4)C=C3C)nc2n1,11.2µM*
Cc1nnc2n1CCC(N(C)S(=O)(=O)c1cccnc1)CC2 (centres undefined),-14.3%
COc1cc(NC(=O)CCCN2C(=O)CCn3nc(-c4cn(C)c5ccccc45)cc32)cc(OC)c1,7.94µM*
Cc1cc(C(=O)N2C[C@H](NC(=O)Cn3nnnc3N)[C@@H](C3CC3)C2)c(C)o1,-6.6%
COc1cccc(-c2nc(N3CCOCC3)cc3c2CN(CC(F)(F)F)C3=O)c1OC,-0.6%[44.1 µM]
CCNC(=O)c1ccc(-n2c(-c3ccccc3)cc3c2CCCCC3)cc1,-1.6%
COc1ccc(C2(C(=O)N3CCCC(c4nn(C)c(=O)n4C(C)C)C3)CC2)cc1 (centres undefined),8.2%
Cc1ccc(C2=CC(c3ccc(Cl)cc3)n3nc(-c4ccc(C)cc4)nc3N2)cc1 (centres undefined),1.26µM*
COc1cccc(-c2cn3c(n2)sc2cc(C(=O)NC4CCCCC4)ccc23)c1,-11.9%
O=C(C1CC(=O)N(c2n[nH]c3cc(Br)ccc23)C1)N1CCSCC1 (centres undefined),-11.6%
CCc1nc(-c2c3n(c(=O)n(CC(=O)Nc4ccc(C)cc4C)c2=O)CCCCC3)no1,i
CC(=O)Nc1ccccc1-c1nccc2c(=O)cc(N(C)C3CCOCC3)oc12,-6.7%[44.1 µM]
COc1ccc(C(=O)N2CCOC3(CCN([S+](C)(=O)[O-])CC3)C2)cc1,13.6%
CCc1noc([C@@H]2CC(F)(F)CN2C(=O)c2ccc(OC)nc2)n1,35.1%
Cc1nccn1-c1ccccc1Cn1cc(-c2cncnc2)nn1,-18.9%
O=C1CCN(Cc2cccc(F)c2)CCCCCCN1,-18.7%
SMILES,Pf Dd2 inh
CCCNC(=O)NC[C@@H]1C=C(C)[C@H](Cc2nc3nc(OC)ccc3[nH]2)C[C@H]1C(C)C,10µM*
COc1ccc(S(=O)(=O)N(CC(=O)NCCSc2ccc(C)cc2)c2ccc(C)cc2)cc1,-3.1%
Cc1cnc(CC2CCN(C(=O)Nc3ccccc3)C2)n1CC1CC1 (centres undefined),i
O=C1NCC2(CCN(Cc3ccc(F)cc3)CC2)Oc2ccccc21,-12.4%
N#Cc1csc(N2CC3CCC(C2)N3CC(F)(F)F)n1,i
CC(=O)Nc1ccc(CN[C@@H]2CO[C@H](CNS(C)(=O)=O)[C@H]2O)cc1,-0.9%[44.1 µM]
COc1ccccc1-c1cc(C(=O)N2CCCC2)nn2cccc12,0.1%
O=C(NC1CCCCC1)c1cc(Nc2ccccc2)nc2ccccc12,1.7%
Cc1ccc(S(=O)(=O)N2C[C@@H](F)C[C@H]2C(=O)N2CCCCC2)c(C)c1,43.3%
Cc1ccn2c(Nc3c(C)cccc3C)c(-c3ccc(Cl)s3)nc2c1,7.94µM*
CCOc1ccccc1CN1CCC2(CCN(CCC(C)C)CC2)Oc2ccccc21,1µM*
CCC1(O)CCC12CCNCC2 (centres undefined),i
CCN(CC)Cc1nc(C2(O)CCN(C(=O)C3CCC3)CC2)cs1,35.3%[44.1 µM]
O=C1CCN(C(=O)C2(c3ccccc3)CC2)CCCCCCN1,-22.6%
COc1ccc(Br)cc1[C@@H]1Nc2ccc(C(=O)O)cc2[C@@H]2C=CC[C@@H]21,7.9%
Cc1ccc(CNC(=O)N2CCC(c3noc(-c4ccccc4)n3)C2)cc1 (centres undefined),i[5.79 µM]
Cc1ccc2c(c1)N1C(=O)OC[C@@H]1CCN(C(=O)NC1CCCCC1)C2,2.8%[44.1 µM]
COC(=O)c1c(NC(=O)COc2cc(C)c(Cl)c(C)c2)sc2c1CCCC2,2.8%
COc1ccc(-c2ccc3nc(-c4ccc(C)c(F)c4)oc3c2)c(OC)c1OC,11.2%
O=C1COC[C@H]([C@H](O)c2ccc(NC(=O)c3ccnc(Cl)c3)cc2)N1,15.6%[44.1 µM]
COc1ccc(C(=O)N2CCOC[C@H](Oc3ccc(C(F)(F)F)cn3)C2)cc1,5.4%[44.1 µM]
COc1ccccc1OCCn1c(COc2cc(C)ccc2C)nc2ccccc21,6.31µM*
COc1ccccc1C(O)c1nc(Nc2cccc(F)c2)n[nH]1 (centres undefined),i
N[C@@H]1CC[C@H](C(=O)N2CCC(c3nccn3Cc3ccncc3)CC2)C1,0.3%
CCCn1c2ccccc2c2cnn(CC(=O)N3CCCC(C)C3)c(=O)c21 (centres undefined),-11.1%
SMILES,Pf Dd2 inh
CC(C)C(=O)N1Cc2ccccc2CC2(CCCN2C)C1 (centres undefined),10µM*
COc1cccc(-c2ccc(NC(=O)C3CCCN3C(=O)CNC(C)=O)cc2)c1 (centres undefined),-19.9%
Cc1ccc(-c2nnc(Nc3cccc(Cl)c3)c3ccccc23)cc1S(=O)(=O)N1CCN(C)CC1,-5.2%
Cc1ccc2c(c1)c(=O)c(C(=O)c1ccccc1)cn2Cc1ccccc1F,12.6µM*
CN1CCCN(S(=O)(=O)c2ccccc2F)c2ccccc21,-26.5%
COCCN1C(=O)[C@H]2CN(Cc3cccc(F)c3)C[C@H]2C1=O,i
CC(C)(C)CN1CCN(Cc2cnc(-c3ccc(Cl)cc3)nc2)CC1CCO (centres undefined),-14.8%
CCOC(=O)c1c(C)[nH]c(C)c1S(=O)(=O)N1CCC(C(=O)N2CCN(c3ccccc3F)CC2)CC1,i
Cc1cccc(NC(=O)C2CCN(c3nnc(-n4c(C)ccc4C)s3)CC2)c1C,i
Cc1cccc(CC(=O)N2CCCCCC2c2nnc(-c3ccccc3)o2)c1 (centres undefined),i
CCOc1ccc(C(=O)c2cn(Cc3ccc(Cl)cc3)c3cc(OC)c(OC)cc3c2=O)cc1,7.94µM*
CCOC(=O)N1CCc2c(sc3c2c(=O)n(-c2ccc(CC)cc2)c(=O)n3Cc2ccc(F)cc2Cl)C1,10µM*
CCOC(=O)C1(Cc2ccccc2Cl)CCN(C(=O)c2ccsc2)CC1,-6.2%
COc1ccccc1OCCn1c(NC(=O)c2ccccc2Cl)nc2ccccc21,-9.4%
COc1ccccc1OCc1cc(C(=O)NCC2COCCO2)n[nH]1 (centres undefined),-11.6%
COc1ccc2c(CNCc3ccc(C)o3)c(C(=O)O)n(Cc3ccccc3C)c2c1,-21.6%
O[C@H]1[C@H](NCc2ccccn2)[C@H]2CO[C@H](O2)[C@@H]1N1CCC(Cc2ccccc2)CC1,-19.2%[44.1 µM]
CCN(CCCNC(=O)c1cc2c(=O)n(C)c3ccccc3c2s1)Cc1ccccc1,5.01µM*
O=C(Nc1cc(Cl)ccc1O)c1cc2nc(-c3ccc4c(c3)OCO4)cc(C(F)(F)F)n2n1,1.58µM*

# Bioassay records deposited in PubChem BioAssay by National Center for Advancing Translational Sciences (NCATS).
